Sampled rows, rich in hits. Any-hit rate of the full collection: about 3.8%.
Y pestis TopoI = inhibitors of Yersinia pestis topoisomerase I | Y. pestis Topo-I cleavage product accumulation, plate reader | AID 504884 | activity, % at 10 µM | 360,000 tested, 0.064% active; in the data active = activity above about 50%, passing the limit was not always enough; inconclusive = no clear call, values can overlap the other calls
Mtb hypoxia inh = Mtb hypoxia fluorescent reporter inhibition; AID 1159583; M. tuberculosis hypoxia-regulated fluorescent reporter, fluorescence; fluorescence inhibition, % (no concentration beside the values); 300,000 tested, 0.1% active; in the data active = fluorescence inhibition mostly above about 23%, no sharp cut-off; inactive = mostly below about 17%
Mtb FBA inh = Mtb fructose-bisphosphate aldolase inhibition; 360,000 tested, 2.3% active; P9WQA3; inhibition, % at 1 µM; purified M. tuberculosis FBA, fluorescence read-out; AID 588726; in the data active = inhibition above about 27%;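 note: 0% = vehicle and 100% = reference inhibitor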
Target sequence (P9WQA3 whole entry, looked up): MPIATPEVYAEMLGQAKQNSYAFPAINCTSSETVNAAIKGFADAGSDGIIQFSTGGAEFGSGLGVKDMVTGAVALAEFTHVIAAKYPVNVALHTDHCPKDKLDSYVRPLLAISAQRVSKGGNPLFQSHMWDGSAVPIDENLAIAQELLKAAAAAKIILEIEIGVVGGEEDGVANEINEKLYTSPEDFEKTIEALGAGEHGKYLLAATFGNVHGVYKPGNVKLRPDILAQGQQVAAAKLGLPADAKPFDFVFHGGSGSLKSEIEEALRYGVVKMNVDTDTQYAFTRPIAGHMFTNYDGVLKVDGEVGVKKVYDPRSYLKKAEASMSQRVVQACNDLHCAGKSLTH
GDH-TPI counter = inhibits GDH-TPI coupling enzymes, artifact for Mtb FBA screen; GDH-TPI coupled enzyme counterscreen, NADH absorbance; inhibition, % at 4.8 µM; 360,000 tested, 1.2% active; in the data active = inhibition above about 30%;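 note: 0% = DMSO wells and 100% = wells lacking the enzyme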
PrP UTR inh = inhibition of PrP 5' UTR reporter expression. 340,000 tested, 0.35% active. inhibition, % (concentration not given with the values). AID 488862. cell-based PrP 5' UTR mRNA reporter, plate reader; in the data active = inhibition above about 52%; note: 0 = median of the neutral control wells
PrPC TRFRET = reduces human prion protein on the cell surface | P04156 | cell surface PrPC, TR-FRET read-out | inhibition, % at 13.8 µM | 370,000 tested, 0.43% active; in the data active = inhibition above about 24%; note: 0% = median of the test wells and 100% = reference compound wells
PrP UTR cherry = prion 5' UTR mRNA inhibition, cherry-pick retest. cell-based prion protein 5' UTR reporter, plate reader. inhibition, % at 2.5 µM. 1,100 tested, 48% active. shares compounds with PrP UTR inh; in the data active = inhibition above about 54%; inconclusive = no clear call, values can overlap the other calls
An asterisk follows results filed as active; ? = inconclusive; / = no result given; ! = not confirmed by another sample.

SMILES	Y pestis TopoI	Mtb hypoxia inh	Mtb FBA inh	GDH-TPI counter	PrP UTR inh	PrPC TRFRET	PrP UTR cherry
CCOc1ccc(N(CC(=O)N2CCc3ccccc32)S(=O)(=O)c2c(C)noc2C)cc1	2.1	/	1.2	-16.8	79.1*	-5.0	9.0
CC(O)C1CNC(=O)C(=O)N1CC1(c2ccccc2)CC1 (stereo unspecified)	/	9.8	/	/	/	/	/
C/C(=N\NC(=O)c1ccccc1NC(=O)c1ccc(Cl)cc1)c1ccncc1	-8.0	/	1.9	9.3	75.8*	9.5	70.0*
CC(C)c1ccc(NC(=O)C2Cc3c(-c4ccc5c(c4)OCO5)ccnc3O2)cc1 (stereo unspecified)	60.3*	/	20.1	8.9	/	3.6	/
CN1CCN(c2ccc(-c3ccc4ccccc4n3)cc2)CC1	-6.2	-3.4	7.8	16.4	91.9*	-15.5	90.6*
Cc1cc(N=Nc2ccccc2C(=O)O)c(C)c(C)c1O	6.9	45.3*	-23.2	11.3	0.4	-25.8	/
Cc1ccccc1N(CC(=O)NC1CCCC1)C(=O)C1(C)CC(=O)N=C2C=CC(Cl)=CN21 (stereo unspecified)	1.0	-3.4	155.0*	8.1	0.1	1.5	/
O=C(C=Cc1cccs1)N1CCC2(CC1)Oc1ccc(Cl)cc1C(=O)C21CC(c2ccccc2)=NO1 (stereo unspecified)	/	-0.7	/	/	/	/	/
CCOC(=O)C1Cn2c(nc3c(c2=O)C2(CCCC2)Cc2ccccc2-3)S1 (stereo unspecified)	22.0	/	-0.2	19.6	-1.5	7.1	/
N/C(=N\OC(=O)c1ccc([N+](=O)[O-])cc1Cl)c1ccccn1	-0.3	/	-0.9	6.6	65.3*	-6.0	?
O=C(/C=C/c1cccnc1)/C=C/c1cccnc1	-4.8	/	0.5	33.1*	19.4	-1.2	/
CCOc1cc(/C=N/NC(=O)c2cccnc2)ccc1O	8.9	/	-10.1	38.3*	-12.2	1.6	/
COc1ccc(-c2cc(C(=O)Nc3cc(C)on3)no2)cc1	12.1	6.4	/	/	-22.3	0.5	/
COCOC=C(NC(C)=O)c1ccccc1	/	3.2	/	/	/	/	/
c1ccc(Nc2ccccc2)cc1	3.2	-3.1	2.2	-4.2	-3.8	2.3	/
Cc1cccc(Nc2nc(N)c(C#N)c(CC#N)c2C#N)c1	1.6	4.5	-0.4	64.2*	-15.4	9.4	/
COc1cc(C(=O)Nc2cccc(-c3nc4ccccc4o3)c2C)cc(OC)c1OC	-7.6	0.5	-4.5	-13.4	-16.4	-1.0	/
CC(=O)Nc1ccc(CN2CCCC(CCC(=O)NCc3ccccc3F)C2)cc1 (stereo unspecified)	-8.4	8.5	-5.2	-0.3	80.4*	-2.5	-1.9
O=C1C2C(c3ccc(F)cc3)N3C(=O)N(c4cccc(F)c4)C(=O)[C@@]3(Cc3ccc(Cl)cc3)C2C(=O)N1C1CCCCC1 (stereo partly specified)	/	3.5	/	/	/	/	/
CCCCNS(=O)(=O)c1ccc(NC(=O)Cc2ccc(OC)cc2)cc1	14.9	-5.4	-0.8	-3.5	69.3*	1.1	10.4
CCN(CC)c1nc(Oc2ccc(C(=O)OC)cc2)nc(N2CCOCC2)n1	10.8	2.4	0.8	11.5	81.9*	-1.3	-26.2
Cc1ccc(OCC(=O)NN=Cc2ccco2)c(C)c1	/	10.3	/	/	/	/	/
c1ccc2nc(-c3ccc(N4CCOCC4)cc3)ccc2c1	-6.0	2.5	12.7	33.0*	74.6*	2.4	66.6*
Oc1ccccc1C1=NN(c2ccccc2)C(c2ccc(F)cc2)C1 (stereo unspecified)	-10.7	2.7	1.4	0.7	-65.0	-3.0	/
CN1C2CCC1/C(=C/c1ccccn1)C(=O)/C2=C\c1ccccn1	12.7	18.3	-3.1	45.8*	78.1*	6.3	91.1*
SMILES	Y pestis TopoI	Mtb hypoxia inh	Mtb FBA inh	GDH-TPI counter	PrP UTR inh	PrPC TRFRET	PrP UTR cherry
C[C@H]1CCC/C=C/[C@@H]2C[C@H](O)C[C@H]2[C@@H](O)/C=C/C(=O)O1	-7.6	/	5.2	6.0	86.4*	92.6*	90.8*
Cn1c(SCC(=O)c2ccc(O)cc2O)nnc1-c1ccccc1	9.1	-6.9	0.0	34.2*	-15.3	-1.4	/
CCc1ccc(/C=C2\SC(=S)N(CCCC(=O)Nc3ccccn3)C2=O)cc1	-3.5	-6.9	-1.6	15.2	57.2*	-1.6	55.1*
c1ccc(Cn2ncc3ccccc32)cc1	-4.5	10.9	-2.9	-2.4	-33.5	0.5	/
CC(C)(C)OC(=O)COc1cc(OCC(=O)OC(C)(C)C)c2c(=O)cc(-c3ccccc3)oc2c1	9.2	1.9	27.8*	20.7	-12.6	12.9	/
COc1ccc(OC)c(Nc2c3c(nc4ccccc24)CCC3)c1	2.8	4.7	-0.9	-1.3	73.6*	18.9	87.1*
COc1ccc(C2=Nn3c(nnc3-c3ccccc3OC)SC2)cc1OC	0.2	4.3	1.6	17.1	56.0*	15.1	77.5*
COc1cccc(C=NNc2ncc(C)c(=O)[nH]2)c1OC	/	6.6	/	/	/	/	/
CC(OC(=O)NCc1ccc(C(F)(F)F)cc1)C1O[C@@]2(C)CCCC1O2 (stereo partly specified)	/	-5.1	/	/	/	/	/
Cc1cccc(C)c1-n1c(C)cc(C=NNC(=O)CSc2ncccn2)c1C	/	4.1	/	/	/	/	/
CN1CCc2c(c3ccccc3n2Cc2ccccc2)C1	9.2	9.9	0.6	-8.8	58.3*!	-5.0	-5.8
COc1ccc(S(=O)(=O)N(CC(=O)NN=Cc2cccs2)c2cc(C)cc(C)c2)cc1OC	/	13.9	/	/	/	/	/
O=C1c2ccccc2NC(c2ccccn2)N1c1ccc(Cl)cc1 (stereo unspecified)	7.9	9.2	18.4	-1.9	-20.5	-4.2	/
Cn1c(=O)n(Cc2ccccc2)c2ccccc21	-0.4	7.6	0.9	5.7	-22.3	-10.3	/
CCOc1ccc(-c2n[nH]c(=S)o2)cc1	5.2	-0.5	22.4	-0.9	-24.8	1.9	/
COc1cccc(N2C(CC(C)=O)c3ccc(C=CC(C)=O)cc3S2(=O)=O)c1 (stereo unspecified)	/	7.3	/	/	/	/	/
COc1ccc2nc(NCCNC(=S)NCCCN3CCOCC3)c(C#N)cc2c1	-13.2	-2.8	7.8	-1.9	78.4*	2.7	?
COc1ccc(C=NNC(=O)c2ccccc2)cc1OS(=O)(=O)c1ccccc1	/	-10.6	/	/	/	/	/

Screens deposited in PubChem BioAssay by several laboratories.
